Here are results for 24 compounds from PubChem BioAssay (NCATS).

Inconclusive results are not listed. More than one record can exist for a structure, and the calls need not agree. Active and inactive are the calls of the source. Unless noted, the call rests on the fitted dose curve.

Test [1] can be described thus: Primary qHTS for Vero E6 cytotoxicity: counterscreen for inhibitors of SARS-S pseudo-typed particle cell entry (AID 1479150). Particulars: outcome: dose series up to 57.1 µM unless noted.
Test [2] can be described thus: Confirmatory qHTS for VERO E6 Cytotoxicity Assay: Counterscreen for SARS-CoV-2 CPE Assay (AID 1508605). Further: nearly all actives have a fitted effect of over 60% in size. Further: potency means the concentration at half of the fitted maximal effect. For orientation: Quantitative high-throughput screening tests each substance at several concentrations.
The nature of test [3]: Primary qHTS for inhibitors of MERS-S pseudo-typed particle cell entry (AID 1479149). Further: nearly all actives have a fitted effect of over 60% in size. Further: potency means the concentration at half of the fitted maximal effect. On activity change, negative = inhibition: on the % scale 0 is the no-effect control and ±100 the full control effect. Particulars: outcome: dose series up to 57.1 µM unless noted.
Test [4] can be described thus: Confirmatory qHTS for activators (rescue) of SARS-CoV-2 Cytopathic Effect (CPE) (AID 1508606). Further: potency means the concentration at half of the fitted maximal effect; nearly all actives have a fitted effect of over 70% in size.
Test [5] in a line: Cytotoxicity counterscreen for inhibitors of SARS-CoV-2 cell entry (AID 1645845). Further: nearly all actives have a fitted effect of over 50% in size. Further: potency means the concentration at half of the fitted maximal effect. The note with it: outcome: dose series up to 57.1 µM unless noted. The essentials:
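48 h compound treatment (after 1 h preincubation), HEK293-ACE2 cells, 37 C/5% CO2; ATP luminescence endpoint; normalized to cell wells and media blanks.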
A general note: Counterscreens check selectivity or assay interference.

The nature of test [6]: Primary qHTS to identify inhibitors of SARS-CoV-2 cell entry (AID 1645846). Further: nearly all actives have a fitted effect of over 45% in size. Further: potency means the concentration at half of the fitted maximal effect. The note with it: SARS-CoV-2 pseudovirus cell entry assay, luminescence; activity change, negative = inhibition: at 57.1 µM (top of the series) unless noted. The essentials:
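Luminescence readout (Bright-Glo luciferase) 48 h after pseudoparticle addition. HEK293-ACE2 cells, 1500/well; compound pre-incubation 1 h; Normalized to spike PP and bald PP.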

A short description of test [7]: Primary qHTS for Huh7 cytotoxicity: counterscreen for inhibitors of MERS-S pseudotyped particle cell entry (AID 1479147). The note with it: outcome: dose series up to 57.1 µM unless noted.
Test [8] can be described thus: Confirmatory qHTS to identify inhibitors of SARS-CoV-2 cell entry (AID 1645844). Further: potency means the concentration at half of the fitted maximal effect; nearly all actives have a fitted effect of over 45% in size. An outline of the steps: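 Luminescence from a luciferase reporter, read 48 hr after pseudotyped-particle addition, gives entry signal, normalised to spike-bearing PP wells and bald PP lacking fusion protein wells. Cells are Expi293F stably expressing human ACE2, compound-pretreated 1 hr.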

Test [9] is described as follows: VSVG counterscreen qHTS to identify inhibitors of SARS-CoV-2 cell entry (AID 1645847). Further: nearly all actives have a fitted effect of over 65% in size. Further: potency means the concentration at half of the fitted maximal effect. On activity change, negative = inhibition: on the % scale 0 is the no-effect control and ±100 the full control effect. An outline of the steps: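 HEK293-ACE2 cells (Expi293F stably expressing human ACE2) were pretreated with compound for 1 h at 37 °C, then infected with MLV-based VSV-G pseudotyped particles for 48 h. Luciferase luminescence was normalized to VSV-G PP and bald PP wells.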
Test [10] deals with Glutathione peroxidase 1 (Homo sapiens) (UniProt P07203). Kind of test: Primary qHTS Assay for Inhibitors of Recombinant Selenoprotein Glutathione Peroxidase 1 (GPX1) (AID 1845191; active means well fitted curve in the direction sought with a large enough effect; an effect the other way counts as inactive or inconclusive; further: on the % scale 0 is the no-effect control and ±100 the full control effect; nearly all actives have a fitted effect of over 65% in size). An outline of the steps:
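10 nM GPX1 + cpd, 30 min RT; start w/ 1 mM GSH, 0.5 mM cumene hydroperoxide, 0.5 mM NADPH, 100 nM GR, 0.01% BSA; buffer 50 mM Tris-HCl pH 7.5, 2 mM EDTA, 150 mM NaCl; Fl 340/450, 0 & 15 min.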

The nature of test [11]: qHTS Assay for Identifying Gametocytocidal Compounds (AID 743244; active means well fitted curve in the direction sought with a large enough effect; an effect the other way counts as inactive or inconclusive; further: potency means the concentration at half of the fitted maximal effect). The note with it: P. falciparum 3D7 stage III-V gametocytes, alamarBlue, 72 h. An outline of the steps:
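Using 20,000 stage III–V 3D7 gametocytes per well, compounds were incubated 72 h under 37 °C/5% CO2. Viability was then assessed by 24 h alamarBlue reduction, measured fluorometrically at 525/598 nm.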

Chain of Glutathione peroxidase 1 (Homo sapiens) (P07203 whole entry, looked up): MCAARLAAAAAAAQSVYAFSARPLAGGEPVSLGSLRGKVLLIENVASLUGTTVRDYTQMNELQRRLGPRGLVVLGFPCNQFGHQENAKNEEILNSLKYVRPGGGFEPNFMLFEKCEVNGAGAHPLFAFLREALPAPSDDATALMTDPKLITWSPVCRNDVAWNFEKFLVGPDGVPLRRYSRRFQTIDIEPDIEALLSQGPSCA

For `CCCN1C[C@@H](NS(=O)(=O)N(CC)CC)C[C@@H]2Cc3c(O)cccc3C[C@H]21`, in test [1], the Potency result was “inactive”.

`CCCc1cc(C)[nH]c(=O)c1CNC(=O)c1cc(-c2ccnc(N3CCN(C)CC3)c2)cc2c1cnn2C(C)C`: the Potency result in test [2] is “inactive”.

For the compound `O=C(OC[C@H]1O[C@@H](OC(=O)c2cc(O)c(O)c(OC(=O)c3cc(O)c(O)c(O)c3)c2)[C@H](OC(=O)c2cc(O)c(O)c(OC(=O)c3cc(O)c(O)c(O)c3)c2)[C@@H](OC(=O)c2cc(O)c(O)c(OC(=O)c3cc(O)c(O)c(O)c3)c2)[C@@H]1OC(=O)c1cc(O)c(O)c(OC(=O)c2cc(O)c(O)c(O)c2)c1)c1cc(O)c(O)c(OC(=O)c2cc(O)c(O)c(O)c2)c1`, the Potency entry in [1] is “inactive”.

On to `C[C@](C#N)(COc1cc(C#N)ccc1C(F)(F)F)NC(=O)c1ccc(SC(F)(F)F)cc1`, for which the Potency entry in test [1] was “inactive”.

As for `CCN1/C(=C/C=C/C=C/c2sc3ccccc3[n+]2CC)Sc2ccccc21`, in [3], the Potency is 11.2 µM (active).

Consider `C=C1C(=O)O[C@H]2C3=C(C)CCC[C@]3(C)C(=O)C[C@@H]12`, for which the Potency in [2] was 10 µM (active).

Take `COc1ccc2c(c1)N(C[C@H](C)CN(C)C)c1ccccc1S2`: the Potency entry in [1], in test [2] and in test [5] was “inactive” in each case. Besides, the Potency in test [4] is 10 µM (active).

Regarding `CCc1ccccc1OC[C@@H](O)CN[C@H]1CCCc2ccccc21`, the Potency result in test [2] was “inactive”.

For `Cc1[nH]c(/C=C2\C(=O)Nc3ccc(F)cc32)c(C)c1C(=O)NCCN1CCCC1`, the Potency entry in [1] is “inactive”. Also, in test [6], the activity change, negative = inhibition is -9.79% [at 27.1 µM].

For the compound `Cc1cc(-n2c(=O)[nH]c(=O)n(C)c2=O)ccc1Oc1ccc(S(=O)(=O)C(F)(F)F)cc1`, the Potency entry in test [7] was “inactive”. Moreover, the Potency in test [6] is 17.8 µM (active).

Take `C[C@@H]1CN(CC(=O)N2CC(C)(C)c3ncc(Cc4ccc(F)cc4)cc32)[C@@H](CN2CCOC[C@H]2C)CN1`: in test [2], the Potency entry was “inactive”.

In the case of `Cc1cc(/C=C/c2ccc3cc(N(C)C)ccc3[n+]2C)c(C)n1-c1ccccc1`, the Potency in [3] is 5.01 µM (active); in [6] it was 1.78 µM (active).

With `COc1cc([C@@H]2c3cc4c(cc3[C@@H](O[C@@H]3O[C@@H]5CO[C@@H](C)O[C@H]5[C@H](O)[C@H]3O)[C@H]3COC(=O)[C@H]23)OCO4)cc(OC)c1OP(=O)(O)O`, the Potency entry in test [7] and in test [5] was “inactive” each time. In addition, the Potency in test [8] is 0.541 µM (active); in test [9] it was 0.482 µM (active).

`COc1ccc2c(c1)[C@]1(C[C@H]1c1ccc3c(/C=C/c4ccc(CN5C[C@@H](C)O[C@@H](C)C5)cc4)n[nH]c3c1)C(=O)N2`: the Potency result in [2] was “inactive”.

`C/C(=C(\CCOC(=O)c1ccccc1)SS/C(CCOC(=O)c1ccccc1)=C(/C)N(C=O)Cc1cnc(C)nc1N)N(C=O)Cc1cnc(C)nc1N`: the Potency entry in test [3] and in [5] was “inactive” each time.

On to `CC1=CC(=C(c2ccc(N)cc2)c2ccc(N)cc2)C=CC1=N`, for which the Potency in test [3] is 7.08 µM (active); in [5], 8.91 µM (active); in test [6], 5.01 µM (active).

With `COc1cc(N2CCC(N3CCN(C)CC3)CC2)ccc1Nc1ncc(Cl)c(Nc2ccccc2P(C)(C)=O)n1`, the Potency entry in test [1] and in test [9] was “inactive” throughout. Also, the Potency in test [8] is 4.82 µM (active); in test [6], 8.91 µM (active).

Turning to `Clc1ccc(CCCOCCCN2CCCCC2)cc1`, the Potency entry in test [1] and in test [5] was “inactive” throughout.

`CCSc1ccc2c(c1)N(CCCN1CCN(C)CC1)c1ccccc1S2`: in test [1], the Potency result is “inactive”.

As for `CC1(C)[C@@H](O[C@H]2O[C@H](C(=O)O)[C@@H](O)[C@H](O)[C@H]2O[C@@H]2O[C@H](C(=O)O)[C@@H](O)[C@H](O)[C@H]2O)CC[C@]2(C)[C@H]3C(=O)C=C4[C@@H]5C[C@@](C)(C(=O)O)CC[C@]5(C)CC[C@@]4(C)[C@]3(C)CC[C@@H]12`, the Potency result in test [3] and in test [1] was “inactive” in each case.

Turning to `CC(=O)Oc1cc(C)c(OC(C)=O)c2ccccc12`, in [1], the Potency entry is “inactive”. For the same compound, the Potency in test [6] was 31.6 µM (active).

For the compound `CC1CCCC(O)CCCCCc2cc(O)cc(O)c2C(=O)O1` (stereo not given), the Potency result in test [7], in [1] and in test [10] was “inactive” each time.

For the compound `NC(=O)c1cnc(N[C@@H]2CCCC[C@@H]2N)nc1Nc1cccc(-n2nccn2)c1`, in [2], the Potency entry is “inactive”.

Take `CCCCC(=O)OCC(=O)[C@]1(O)Cc2c(O)c3c(c(O)c2[C@@H](O[C@H]2C[C@H](NC(=O)C(F)(F)F)[C@H](O)[C@H](C)O2)C1)C(=O)c1c(OC)cccc1C3=O`: the Potency in test [11] was 7.08 µM (active); in test [3] it was 14.1 µM (active); in test [8], 0.857 µM (active); in test [6] it was 1 µM (active); in test [9], 0.961 µM (active). In addition, the Potency result in test [1] is “inactive”. In test [6], the activity change, negative = inhibition is -97.5%.
